Measured values published in PubChem BioAssay.
Entries with a potency or affinity are not part of this list. Calls of active or inactive are those of the source. Cut-off not given; nearly all actives show IC50 up to about 0.91 µM.

target: Calcium-dependent protein kinase 4 (Plasmodium falciparum (isolate 3D7)) (UniProt Q8IBS5); experiment: PfCDPK4 kinase inhibitors, biochemical, TCAMS library (AID 1159588); details: recombinant PfCDPK4, Kinase-Glo ATP depletion luminescence
Sequence (Q8IBS5 whole entry, looked up): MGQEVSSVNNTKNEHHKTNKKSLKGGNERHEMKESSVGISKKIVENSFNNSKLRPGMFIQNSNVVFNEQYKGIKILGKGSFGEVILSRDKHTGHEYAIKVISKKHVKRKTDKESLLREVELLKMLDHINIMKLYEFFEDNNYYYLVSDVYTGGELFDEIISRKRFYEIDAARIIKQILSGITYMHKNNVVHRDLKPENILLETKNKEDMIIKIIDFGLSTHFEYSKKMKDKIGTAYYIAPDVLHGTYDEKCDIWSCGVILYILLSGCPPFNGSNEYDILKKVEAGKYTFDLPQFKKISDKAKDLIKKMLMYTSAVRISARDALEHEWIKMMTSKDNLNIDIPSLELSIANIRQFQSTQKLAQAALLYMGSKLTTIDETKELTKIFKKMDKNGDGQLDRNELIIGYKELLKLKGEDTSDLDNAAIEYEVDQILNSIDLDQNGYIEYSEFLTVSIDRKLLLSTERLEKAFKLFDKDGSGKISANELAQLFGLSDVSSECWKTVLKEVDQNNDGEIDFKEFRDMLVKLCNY

outcome, inactive:
NCCCNc1ccc(-c2ccc(NC(=O)Nc3cc(C(F)(F)F)ccc3F)cc2)cn1
O=C(NCCN1CCC(c2ncc(-c3ccccc3)o2)CC1)c1ccc(NC(=O)c2ccc(Cl)cc2)cc1
O=C(c1cc(C(=O)Nc2ccccc2F)c(=O)n(-c2ccccc2F)c1)c1cc(Cl)ccc1O
CCN1CCC(N(Cc2ccc(-c3ccc(C(F)(F)F)cc3)cc2)C(=O)Cn2c(CCc3cccc(F)c3F)cc(=O)c3c2CCC3)CC1
Cc1ccc(NC(=O)c2ccc(N3CCC(c4ccccc4C)CC3)nc2)cc1
Cc1ccc2[nH]c3c(c2c1)CC(C(=O)NCCC(C)C)NC31CCN(Cc2ccccc2)CC1 (stereo not given)
CCc1cc2c3c(N)nc(N)nc3ccc2n1CC
CN(C)CCOc1cc(NC(=O)Nc2ccc(-c3ccccc3)cc2Cl)ccc1I
CN1CCCC1CCOc1ccc2c(c1)N(C(=O)Nc1cc(Br)cc(C(F)(F)F)c1)CC2 (stereo not given)
CN1CCN(c2ccnc3cc4ccccc4cc23)CC1
CC(=Nc1ccc(Cl)c(Cl)c1)N(C)C
CN1CCCc2cc(NC(=O)C=Cc3ccc(-c4ccc(F)cc4F)o3)ccc2C1
Cn1cncc1CCN(Cc1ccc(-c2ccc(C(F)(F)F)cc2)cc1)C(=O)Cn1c(SCc2cccc(F)c2F)cc(=O)c2ccccc21
Cc1cc(NC(=O)Nc2ccc(N(C)C)cc2)c2cc(Cl)ccc2n1
CC(CN1CCN(C)CC1)C(=O)Nc1cccc(-c2cccc(-c3nc4ccccc4[nH]3)c2)c1 (stereo not given)
Cc1ccccc1N1CCN(c2ccc(C(=O)Nc3ccccc3)cc2)CC1
OCCN1CCN(Cc2ccc(-c3ccc(-c4nc5ccc(C(F)(F)F)cc5[nH]4)s3)cc2)CC1
NC(N)=NCCCN(Cc1ccccc1)c1ccc(Cl)cc1
O=[N+]([O-])c1cccc(S(=O)(=O)N2CCN(CC(O)COc3ccc(-c4ccccc4)cc3)CC2)c1 (stereo not given)
COc1ccc(-c2cccc(NC(=O)c3ccc(Cl)cc3)c2)cc1CNC(C)C
c1cc2c3c(cccc3c1)NC(CCCCCCCCC1=Nc3cccc4cccc(c34)N1)=N2
CCc1ccc(C(=O)Nc2cccc(CN3CCCN(Cc4ccc(O)cc4)CC3)c2)cc1
c1ccc(COc2ccccc2COc2ccccc2-c2ccc3cccnc3n2)cc1
O=S(=O)(Nc1ccc(CCN2CCC(N3CCCCC3)CC2)cc1)c1ccc2ccccc2c1
Cc1cccc(CNc2nc(C)cc(N[C@@H](Cc3ccccc3)C(=O)NCCOc3ccccc3)n2)c1
Cc1cc(C(F)(F)F)n2nc(C3CCN(Cc4cc(C)c(O)c(C)c4)C3)cc2n1 (stereo not given)
CC1(C)CN(CCC2CCC(NC(=O)/C=C/c3ccccc3F)CC2)Cc2ccc(C#N)cc21 (stereo not given)
NC(N)=NCCCCN(Cc1ccccc1)c1ccccc1
Cc1cc(N(C)CCCN2CCCCC2)nc(Nc2ccc(Cl)cc2)n1
OCCNc1nc(Nc2ccc(Cl)cc2)nc2ccccc12
C[C@H](Cc1ccc(OCCCCCCOc2ccc(C[C@@H](C)NC[C@H](O)c3cccc(Cl)c3)cc2)cc1)NC[C@H](O)c1cccc(Cl)c1
Cc1sc(CNCCCNc2cc(=O)c3ccccc3[nH]2)c(I)c1C
Cc1cccc2[nH]c(-c3cccc(-c4cccc(NC(=O)C(C)CN(C)C)c4)c3)nc12 (stereo not given)
CN1CCN(Cc2cc3cc(NC(=O)/C=C/c4cccc(Cl)c4)ccc3s2)CC1
CCc1ccc(-c2cnc(N)c3cc(-c4ccnc(N)n4)ccc23)cc1
CCCN=CNc1cc(-c2csc(N=C(N)N)n2)cc([N+](=O)[O-])c1
CCOc1cc(Cc2cnc(N)nc2N)cc(OCC)c1OCCCCC(=O)OC
Cc1ccc(-n2c(Cc3cccc4ccccc34)nnc2SCCC#N)c(C)c1
CC(Nc1cc(-c2ccccn2)nc(-c2ccccn2)n1)c1ccccc1 (stereo not given)
CS(=O)(=O)CCOCc1ccc(-c2ccc3ncnc(Nc4ccc(OCc5cccc(F)c5)c(Cl)c4)c3c2)o1
